# Measurements as given in PubChem BioAssay.
# Values without a mark were called inactive. No rule for the calls is given here.
# System: Aerobactin synthetase IucA (Klebsiella pneumoniae, hypervirulent)
# Assay: biochemical IucA inhibition screen of LOPAC library by absorbance (AID 1346212);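 also: 100% = no compound wells and 0% = no enzyme wells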
# Details: IucA enzyme assay, absorbance (OD) readout; hits give low values;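 tested at 8 µM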
row,Compound,remaining activity [%]
1,O=C(O)Cc1c[nH]c2ccc(O)cc12,101
2,O=C(c1ccc(OCCCc2cnc[nH]2)cc1)C1CC1,100
3,Oc1ccc(C2CNCCc3c2cc(O)c(O)c3Cl)cc1 (configuration not stated),94.3
4,N=C(N)SCCc1cnc[nH]1,122
5,C[C@H]1C[C@H]2[C@@H]3CCC4=CC(=O)C=C[C@]4(C)[C@@]3(F)[C@@H](O)C[C@]2(C)[C@@]1(O)C(=O)CO,114
6,CNC1(C)C2CCC(C2)C1(C)C (configuration not stated),96.4
7,CNC(=O)[C@H]1O[C@@H](n2cnc3c(N)ncnc32)C(O)[C@H]1O (some centres not stated),129
8,CC(=O)NCCc1ccc(O)c(O)c1,116
9,COc1ccc2c(c1OC)C(=O)O[C@@H]2[C@H]1c2c(cc3c(c2OC)OCO3)CCN1C,112
10,C[C@H](Cc1ccc(O)c(O)c1)[C@@H](C)Cc1ccc(O)c(O)c1,117
11,CNc1ncnc2c1ncn2[C@@H]1O[C@H](CO)[C@@H](O)[C@H]1O,125
12,c1ccc2c(c1)CCC[C@H]2Nc1nc2ccccc2[nH]1,109
13,CCn1c(=O)[nH]c2cc(Cl)c(Cl)cc21,98.7
14,COC1=C(OC)C(=O)c2ccccc2C1=O,109
15,CCCCN1CCC(COC(=O)c2cc(Cl)c(N)c3c2OCCO3)CC1,109
16,Nc1ccn([C@H]2CC[C@@H](CO)O2)c(=O)n1,121
17,O=C(O)C1(C(=O)O)CCC1.[NH2-].[NH2-].[Pt+2],113
